Measurements as given in PubChem BioAssay (NCI).
About 83,000 compounds went through this panel and 20% of them were active in at least one assay; those are over-represented in the sample as a whole.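 In brief: 96-well plates, 48 h treatment, single concentration, percent growth endpoint.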 Calls of active or inactive are those of the source. How the source made its calls: active means growth percent below 10; inactive means the rest.

Test system: SK-OV-3 ovarian
Assay: NCI-60 one-dose screen, 48 h (100 = growth as untreated, 0 = no growth, -100 = all killed)
Details: 10 µM

Question: CCOc1ccc(Nc2nc3ccccc3nc2Nc2ccc(OCC)cc2)cc1 was tested. Which growth did it give?
Answer: 108% (inactive)

Question: For O=c1cc(-c2ccccc2)oc2cc(OCCCCNCc3ccccc3)cc(O)c12, which growth is on record?
Answer: 61.1% (inactive)

Question: Which growth does the source give for Cc1ccc(C(C)C)cc1NC(=O)c1ccccc1N(C)C here?
Answer: 93.7% (inactive)

Question: How did the growth turn out when CCCCSc1nc(Nc2ccc(/C(C)=N/NC(N)=S)cc2)c(C#N)c(-c2ccc(F)cc2)n1 was run?
Answer: 78.4% (inactive)

Question: With O=C(c1ccc(Cl)cc1)C1[C@H](c2ccccc2Br)[C@@H](c2ccccc2)NC12C(=O)Nc1ccccc12 (some centres not stated) as the compound, how does the growth read?
Answer: 35.9% (inactive)

Question: How did the growth turn out when CC(=O)c1ccc(NC(=O)NCn2c(=O)[nH]c3ccccc3c2=O)cc1 was run?
Answer: 94.9% (inactive)

Question: How did the growth turn out when [2H]C([2H])([2H])Oc1ccc2ncc(C#Cc3cncc(C(=O)Nc4ccc(CN5CCN(C)CC5)c(C(F)(F)F)c4)c3)n2n1 was run?
Answer: -58.4% (active)

Question: With O=C1Nc2cc(Cl)ccc2/C1=C/c1ccc(OCc2ccc(Br)cc2F)cc1 as the compound, how does the growth read?
Answer: -20.3% (active)

Question: How did the growth turn out when C[C@H]1[C@H](C)CC[C@]2(COC(=O)CCC(=O)NCC#CCN3CCNCC3)CC[C@]3(C)C(=CC[C@@H]4[C@@]5(C)CCCNC(C)(C)[C@@H]5CC[C@]43C)[C@H]12 was run?
Answer: 51.4% (inactive)

Question: Which growth does the source give for COc1ccc2nc(Cl)c(-c3cc(-c4ccccc4)nc(N)n3)cc2c1 here?
Answer: 95.1% (inactive)

Question: For COc1ccc(CN2[C@H](C(=O)NCCCCCCC(=O)NO)Cc3c([nH]c4ccccc34)[C@H]2C2CC2)cc1, which growth is on record?
Answer: -33.5% (active)

Question: With CN1CCN(c2ccc(Nc3nc(NCCCNC(=O)c4ccccc4)c4sccc4n3)cc2)CC1 as the compound, how does the growth read?
Answer: 113% (inactive)

Question: For C=C1CC[C@H](C(=C)C)[C@H]2C=C(C)C(=O)C3=C(C(=O)[C@@](C)(O)C3)[C@H]12, which growth is on record?
Answer: -89.1% (active)

Question: For COc1ccc(N(C)c2cc(C#N)nc3ccccc23)cc1N, which growth is on record?
Answer: 23.8% (inactive)

Question: For COc1ccc(C(C)=C(c2ccc(OCCCN(C)C)cc2)c2ccc(OCCCN(C)C)cc2)cc1, which growth is on record?
Answer: -99.5% (active)

Question: CC1(c2ccccc2)NC(=O)N(CC(=O)Nc2ccc(C(=O)/C=C/c3ccc(Cl)cc3)cc2)C1=O (configuration not stated) was tested. Which growth did it give?
Answer: 66% (inactive)

Question: With NC(=Nc1ccc(OCCCCCCCCn2ccnn2)cc1)c1ccccc1 as the compound, how does the growth read?
Answer: 21.2% (inactive)

Question: Which growth does the source give for COC[C@@H](CC(C)C)N=C1N/C(=C\c2ccc3ncsc3c2)C(=O)N1C here?
Answer: 0.794% (active)

Question: O=C(CSc1ccc(-c2ccc(Cl)cc2)nn1)Nc1ccc(Cl)c(C(F)(F)F)c1 was tested. Which growth did it give?
Answer: 75.4% (inactive)

Question: With Cc1ccc(NC(=O)NCn2c(=O)[nH]c3ccccc3c2=O)cc1 as the compound, how does the growth read?
Answer: 57.8% (inactive)

Question: Cc1cc(C)cc(Oc2cccc(-c3c(C)nnn3C3CCN(CCN(C)C)CC3)n2)c1 was tested. Which growth did it give?
Answer: 9.31% (active)

Question: For CC(=O)NCC1=C(C)C=C2C(=O)[C@](C)(O)C3(CC3)C(C)=C21, which growth is on record?
Answer: -58.5% (active)

Question: O=C(Nc1ccc(OCC(=O)c2ccccc2)cc1)Nc1ccc(Cl)c(C(F)(F)F)c1 was tested. Which growth did it give?
Answer: 16.4% (inactive)

Question: Which growth does the source give for CCOC(=O)c1c(CSc2ccccc2)n(C)c2cc(CN(C)C)c(O)c(CN(C)C)c12 here?
Answer: 87% (inactive)

Question: Cc1ccc(-c2cc(-c3cc4ccccc4nc3Cl)[nH]c(=O)n2)cc1 was tested. Which growth did it give?
Answer: 51.6% (inactive)

Question: Which growth does the source give for COc1ccc([C@H]2C(C(=O)c3ccc(Cl)cc3)C3(N[C@@H]2c2ccccc2)C(=O)Nc2ccc(Br)cc23)cc1 (some centres not stated) here?
Answer: 22.6% (inactive)

Question: With O=C(CS(=O)(=O)c1oc(-c2ccc(Cl)cc2)nc1S(=O)(=O)c1ccc(Cl)cc1)N1CCOCC1 as the compound, how does the growth read?
Answer: 92.8% (inactive)

Question: Which growth does the source give for COc1ccc(C=CC(=O)c2ccc(-n3c(C)nc4c(cnn4-c4ccccc4)c3=O)cc2)cc1 here?
Answer: 123% (inactive)

Question: Which growth does the source give for O=C1Nc2ccc(Cl)cc2/C1=C/c1cccc(OCc2ccccc2)c1 here?
Answer: 75.3% (inactive)

Question: CN(C)c1ccc(/C=C/C(=O)c2ccc(NC(=O)CN3C(=O)NC(C)(c4ccccc4)C3=O)cc2)cc1 (configuration not stated) was tested. Which growth did it give?
Answer: 117% (inactive)

Question: Which growth does the source give for COc1cccc(C(N)=Nc2ccc(OCCCCCCn3cncn3)cc2)c1 here?
Answer: 29.6% (inactive)

Question: With CN1CCN(Cc2ccc(C(=O)Nc3cccc(Nc4ccc5cc(O)ccc5n4)c3)cc2C(F)(F)F)CC1 as the compound, how does the growth read?
Answer: 26.3% (inactive)

Question: With Nc1nnc(-c2c[nH]c3ccc(F)cc23)c(-c2c[nH]c3ncccc23)n1 as the compound, how does the growth read?
Answer: 92% (inactive)

Question: How did the growth turn out when C/C(=C\CC/C=C(\C)CC/C=C(\C)CC[C@@H](O)C(C)(C)O)CC/C=C(\C)CC[C@@H](O)C(C)(C)O was run?
Answer: 64.4% (inactive)

Question: For Cc1ccc(-c2ccc(SCC(=O)Nc3ccc(Cl)c(C(F)(F)F)c3)nn2)cc1, which growth is on record?
Answer: 46.6% (inactive)

Question: Which growth does the source give for CN1CCN(c2ccc(Nc3nc(NCCCNC(=O)c4ccc(F)cc4)c4sccc4n3)cc2)CC1 here?
Answer: 102% (inactive)

Question: For C#Cc1ccc(S(=O)(=O)Nc2cccc(-c3csc(NC(C)=O)n3)c2)cc1, which growth is on record?
Answer: 88.9% (inactive)
